# Screening data (PubChem)
# Pf growth 96h = inhibits malaria parasite growth, 96 h; P. falciparum luciferase reporter growth, 96 h; Potency, µM (titrated, usually from 28.7 µM), for the others: at the highest dose activity change, negative = inhibition, usual class: inhibitors; 320,000 tested, 6.9% active; AID 504834; further: on the % scale 0 is the no-effect control and ±100 the full control effect
#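 P. falciparum expressing integrated firefly luciferase grown in erythrocytes (2% hematocrit, 0.05% parasitemia final) with compounds for 96 hours at 37 C, 5% CO2. Growth inhibition read as loss of luminescence after adding luciferase detection reagent.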
# AmpC inh detg = blocks E. coli AmpC beta-lactamase in detergent assay; P00811; AmpC hydrolysis of nitrocefin, absorbance 480 nm, 0.01% Triton; Potency, µM (doses to about 114 µM), for inactives: top-dose activity change, negative = inhibition, usual class: inhibitors; 370,000 tested, 0.041% active;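 further: 0% = no-compound wells and -100% = no-enzyme wells; nearly all actives have a fitted effect of over 25% in size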
# Target sequence (P00811 whole entry, looked up): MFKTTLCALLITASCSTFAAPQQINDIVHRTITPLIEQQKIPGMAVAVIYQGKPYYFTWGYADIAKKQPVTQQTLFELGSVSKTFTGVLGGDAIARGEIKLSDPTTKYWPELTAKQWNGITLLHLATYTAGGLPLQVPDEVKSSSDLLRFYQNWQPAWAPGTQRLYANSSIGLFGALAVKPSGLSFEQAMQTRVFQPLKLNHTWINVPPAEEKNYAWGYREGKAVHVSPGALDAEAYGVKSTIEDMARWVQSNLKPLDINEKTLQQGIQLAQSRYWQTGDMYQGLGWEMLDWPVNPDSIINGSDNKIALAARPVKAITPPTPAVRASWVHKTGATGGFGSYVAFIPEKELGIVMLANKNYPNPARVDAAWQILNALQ
#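 AmpC (5.3 nM in the dispensed reagent) in 20 mM phosphate pH 7.0 with 0.01% (detergent screen) or 0.0001% Triton X-100 was preincubated with compounds for 15 min at room temperature. Nitrocefin was then added from an 800 uM solution, and hydrolysis was followed at 480 nm.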
# AmpC inh no detg = AmpC beta-lactamase inhibition without detergent; P00811; AmpC nitrocefin hydrolysis, absorbance 480 nm, 0.0001% Triton; Potency, µM (doses to about 57.1 µM), for the others: at the top dose activity change, negative = inhibition, actives largely listed as inhibitors; 330,000 tested, 0.52% active; AID 485341;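 further: plate controls were no compound for no effect and no enzyme for full effect; nearly all actives have a fitted effect of over 20% in size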
#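 AmpC (5.3 nM in the dispensed reagent) in 20 mM phosphate pH 7.0 with 0.01% (detergent screen) or 0.0001% Triton X-100 was preincubated with compounds for 15 min at room temperature. Nitrocefin was then added from an 800 uM solution, and hydrolysis was followed at 480 nm.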
# SARS PLpro yeast = SARS-CoV PLP inhibition in yeast; Potency, µM (series often up to 32.9 µM), for the others: at the top dose activity, positive = growth rescue, actives largely listed as activators; 330,000 tested, 0.19% active; S. cerevisiae expressing SARS-CoV PLpro, growth rescue; AID 485353; calls by dose curve; further: 0% is about no effect; nearly all actives have a fitted effect of over 55% in size
# Pf growth 48h = inhibits P. falciparum growth in the first generation, 48 h; P. falciparum luciferase growth in erythrocytes, 48 h; Potency, µM (top dose mostly 28.7 µM), inactives show top-dose activity change, negative = inhibition, hits mostly inhibitors; AID 504832; 310,000 tested, 5.9% active; further: on the % scale 0 is the no-effect control and ±100 the full control effect
#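 Firefly luciferase activity from engineered P. falciparum reports growth; inhibitors lower the luminescent signal. Cultures contained 2% hematocrit erythrocytes at 0.1% final parasitemia.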
# Sm TGR block = blocks Schistosoma mansoni thioredoxin glutathione reductase; Potency, µM (top dose mostly 114 µM), for the others: at the highest dose activity change, negative = inhibition, actives largely listed as inhibitors; purified TGR, DTNB reduction, TNB absorbance 405 nm; 360,000 tested, 3% active; AID 485364; further: on the % scale 0 is the no-effect control and ±100 the full control effect; nearly all actives have a fitted effect of over 60% in size
#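 Kinetic colorimetric format: TGR-catalysed, NADPH-driven DTNB reduction monitored via TNB absorbance. Enzyme dispensed at 20 nM; compound exposure 15 min at room temperature before reaction start.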
# An asterisk follows results filed as active; ? = inconclusive; · = no result shown; [ ] = another dose, or the depositor's remark. The list is not random: actives were taken first. Their share in the collection is about 12%. Unless noted, the call rests on the fitted dose curve; in most records, active means well fitted curve in the direction sought with a large enough effect; inconclusive means small, poorly fitted or top-dose-only effect, or another doubt; inactive means no such curve, though single readings can be large; an effect the other way counts as inactive or inconclusive. Potency means the concentration at half of the fitted maximal effect.
SMILES,Pf growth 96h,AmpC inh detg,AmpC inh no detg,SARS PLpro yeast,Pf growth 48h,Sm TGR block
O=C(CNc1cc(S(=O)(=O)N2CCOCC2)ccc1N1CCOCC1)Nc1cccc(C(F)(F)F)c1,·,·,-6.9%,-6.9%,·,·
CN1CCN(C(=O)c2cnn3c(C(F)(F)F)cc(-c4cccs4)nc23)CC1,?,?,-15.5%,10.4%,-13.5%,4.3%
COc1cc2c3nnc(-c4ccc(F)cc4)c-3cn(Cc3ccccc3F)c2cc1OC,0.738µM*,-7.9%,41.1%,1.9%,0.37µM*,-0.2%
O=C(COc1cccc(C(F)(F)F)c1)Nc1ccc(S(=O)(=O)N2CCCCC2)cc1,9.28µM*,-16.4%,-33.3%,·,?,-1.6%
Cc1ccc(-n2nc(C)c3c2NC(=O)CSC3c2ccc(O)cc2)cc1Cl (configuration not stated),·,6.6%,·,·,·,-10.7%
Cn1cncc1C#Cc1c(C=O)n(C)c2ccccc12,?,-0.4%,-13.2%,-1.0%,11.7µM*,-31.3%
Cc1cccc(C)c1OCCSc1nc2ccccc2n1CC(=O)O,11.7µM*,?,-15.6%,·,29.7%,-0.8%
COc1ccc(C(CNC(=O)c2ccc(Cl)c(S(=O)(=O)N3CCCC3)c2)N2CCCC2)cc1 (configuration not stated),7.38µM*,1.4%,43.0%,6.7%,13.1µM*,-7.6%
O=S(=O)(Nc1ccc(-c2ccc(N3CCCCC3)nn2)cc1)c1ccc(OC(F)(F)F)cc1,·,15.7%,·,·,·,-4.5%
CCCCCCSc1cccc(-c2nc3cc(C)ccn3c2NC2CCCCC2)c1,?,-0.1%,25.8%,0.7%,9.28µM*,0.6%
Cc1ccc(C)c(CN2C(=O)C3CCCN3c3ccc(C#N)cc32)c1 (configuration not stated),9.28µM*,1.3%,-29.1%,5.9%,?,?
CC(=O)c1ccc[n+](CC(=O)NC(C)c2ccccc2)c1 (configuration not stated),?,-8.2%,-1.4%,-3.7%,20.8%,-21.1%
COC(=O)C1=C(c2ccc(-c3ccccc3)c(F)c2)C[C@@H]2CC[C@H]1N2C(=O)NCCc1ccccc1,?,2.9%,4.3%,-5.9%,6.57µM*,-12.1%
CCO[C@@H]1OC(C(=O)O)=C[C@H](c2ccc(C(F)(F)F)cc2)[C@H]1CCCO,19.7%,2.4%,19.5%,1.1%,?,4.4%
COc1cc(/C=C/c2nnc3c4ccccc4ncn23)cc(OC)c1OC,?,-1.5%,140.8%,-7.2%,9.28µM*,-3.8%
CCN(Cc1ccccc1)C(=O)Cn1c(=O)n(CC(=O)NCc2ccco2)c(=O)c2sccc21,-10.2%,?,-11.4%,3.9%,6.0%,0.0%
COc1ccc(NC(=O)c2cc(-c3ccc(F)cc3)no2)cc1OC,·,13.7%,·,·,·,-0.7%
Cc1ccc(NC(=S)NNC(C)(C)C)cc1,5.86µM*,-1.0%,-13.5%,-0.5%,13.1µM*,?
COc1ccc(CC(=O)Nc2cc(C)on2)cc1,36.8%,-10.1%,-14.2%,-4.4%,12.3%,5.4%
Cc1nc(-n2nc(C)c(CCC(C)C)c2C)sc1C(=O)Nc1ccc(Cl)cc1,·,17.3%,·,·,·,2.6%
CCCCN(C)CCCNC(=O)Cn1ncc2c3ccccc3n(Cc3cccc(Cl)c3)c2c1=O,·,-10.2%,·,·,·,-30.1%
O=C(NNC(=O)c1ccccc1O)c1ccc(Cl)c(S(=O)(=O)N2CCc3ccccc32)c1,-3.6%,?,-36.2%,1.1%,?,-3.5%
COC(=O)c1ccc(CSc2nc3scc(-c4cccs4)c3c(=O)[nH]2)o1,-12.4%,-10.3%,10µM*,0.0%,-23.4%,?
Cc1cccc(NC(=O)c2ccc(C3SCC(=O)N3CCc3ccccc3)cc2)c1C (configuration not stated),8.28µM*,-12.4%,-11.9%,-0.2%,·,-0.7%
c1ccc2c(c1)CC/C2=N/Nc1nc2ccccc2[nH]1,?,?,-28.8%[11.4 µM],-1.5%,2.62µM*,-3.4%
SMILES,Pf growth 96h,AmpC inh detg,AmpC inh no detg,SARS PLpro yeast,Pf growth 48h,Sm TGR block
CC(C)(C)c1ccc(C2=CSC3=NCCN23)cc1,0.262µM*,-7.5%,-17.9%,-13.7%,?,-10.6%
CCCCNc1nc2c(S(=O)(=O)c3ccc(Br)cc3)nnn2c2ccsc12,·,1.1%,·,·,·,1.0%
Cc1ccccc1OCCC(=O)N(Cc1ccccc1)c1c(N)n(Cc2ccccc2)c(=O)[nH]c1=O,?,3.4%,-38.8%,-10.4%,?,-19.5%
CCN(c1ccccc1)S(=O)(=O)c1ccc(NC(=O)c2nc(SC)ncc2Cl)cc1,·,12.7%,·,·,·,1.4%
CC(C)c1cccc(C(C)C)c1NC(=O)CN1CCCC1,11.3%,-12.2%,-11.2%,-2.0%,?,1.6%
C[n+]1c(-c2ccccc2)cc(-c2ccc(O)cc2)cc1-c1ccccc1,2.08µM*,2.2%,-25.0%,1.7%,?,-16.0%
COCC(=O)Nc1cc(C(=O)Nc2ccccc2)ccc1Cl,190.7%,3.7%,-13.8%,0.0%,64.9%,6.2%
CN(C)S(=O)(=O)c1cccc(NC(=O)COC(=O)/C=C/c2ccco2)c1,50.9%,-9.3%,-16.2%,-11.6%,18.5%,?
COc1ccc(C(=O)C[n+]2ccc3c(c2)nc(-c2ccc(OC)cc2OC)n3C)cc1,4.15µM*,?,11.6%,-1.3%,11.7µM*,0.7%
CC(C)NC[C@H](O)c1ccc(O)c(O)c1,8.3%,?,-13.7%,·,-10.5%,44.7µM*
CN1CCN(C(=O)CCN2C(=O)/C(=C\c3ccc(Cl)cc3)SC2=S)CC1,8.28µM*,-12.1%,-6.5%,-2.2%,-7.4%,-9.6%
CCO[C@@H]1OC(C(=O)N2CCN(Cc3ccc4c(c3)OCO4)CC2)=C[C@H](c2csc3ccccc23)[C@H]1CCCO,2.08µM*,1.0%,228.0%,-1.2%,?,4.6%
Cc1ccc(S(=O)(=O)n2cc(C=O)c3ccccc32)cc1,8.7%,-1.8%,-19.7%,0.0%,5.1%,0.5%
Cc1ccc(CNC(=O)C2c3ccccc3C(=O)N(C)C2c2c[nH]c3ccccc23)o1 (configuration not stated),16.7%,2.7%,·,·,?,50.1µM*
Cc1cccc(-c2cc3nc(C)c(C)c(NCCCn4ccnc4)n3n2)c1,?,-9.9%,104.4%,-2.3%,1.65µM*,9.6%
Cc1cc(C)c(S(=O)(=O)Nc2cc(SCC(=O)O)c(O)c3ccccc23)cc1C,2.62µM*,-11.7%,-45.5%,-6.4%,10.4µM*,8.91µM*
O=C(NCc1ccccn1)c1ccccc1Cl,·,6.4%,-1.1%,-1.6%,13.1%,?
CCn1ccnc1CNC(=O)C1CCC(=O)N(Cc2ccccc2F)C1 (configuration not stated),11.7µM*,-0.9%,-3.3%,-0.9%,-1.1%,-21.0%
CNC(=S)N1CCN(c2c(F)cc3c(=O)c(C(=O)O)cn(C4CC4)c3c2OC)CC1C (configuration not stated),13.1µM*,-3.9%,-3.8%,-12.0%,·,-28.8%
CC(C)Cn1c(N)c(C(=O)CSc2ncccn2)c(=O)n(C)c1=O,2.0%,-11.9%,-4.9%,-1.5%,20.9%,-4.6%
